Screening results as filed in PubChem.
Pf growth 96h: Primary qHTS for delayed death inhibitors of the malarial parasite plastid, 96 hour incubation | P. falciparum luciferase reporter growth, 96 h | Potency, µM (doses to about 28.7 µM), usual class: inhibitors | 320,000 compounds, 6.9% hits
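Readout is luminescence from an integrated firefly luciferase in P. falciparum. Red cells, 2% hematocrit and 0.05% parasitemia final, were cultured with compound through two parasite generations (96 hours) at 37 C, 5% CO2.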
NS1 function inh: qHTS Assay for Inhibitors of Influenza NS1 Protein Function. 270,000 compounds, 0.4% hits. Potency, µM (titrated, usually from 46.1 µM). AID 2326, 2010; calls by dose curve; also: actives are rising curves; nearly all actives have a fitted effect of over 50% in size
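A cell-based growth assay was used: compounds that relieve NS1-induced slow growth of budding yeast raise OD600. Assay medium was yeast nitrogen base with ammonium sulphate and -URA supplement, pH 6.0, with 2% galactose.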
Shiga inhibitor: A qHTS for Small Molecule Inhibitors of Shiga Toxin | Vero cells, Shiga toxin protein synthesis inhibition reporter | inhibition, % at 38.7 µM | 290,000 compounds, 9.2% hits; in the data active = inhibition mostly above about 28%, no sharp cut-off; inactive = mostly below about 43%
CHX counter: Cycloheximide Counterscreen for Small Molecule Inhibitors of Shiga Toxin. 300,000 compounds, 12% hits. max response, %. cell reporter, cycloheximide protein synthesis inhibition counterscreen; in the data active = max response mostly above about 13%, no sharp cut-off; inactive = mostly below about 14%; also: read at 38.3 µM for the half of the compounds with a filed dose
Pf growth 48h: Primary qHTS for delayed death inhibitors of the malarial parasite plastid, 48 hour incubation | P. falciparum luciferase growth in erythrocytes, 48 h | Potency, µM (titrated, usually from 28.7 µM), most hits filed as inhibitors | 310,000 compounds, 5.9% hits | AID 504832, 2011
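Erythrocytes infected with P. falciparum carrying an integrated firefly luciferase reporter (2% hematocrit, 0.1% parasitemia final) were exposed to compounds in RPMI 1640 with 0.5% Albumax at 37 C, 5% CO2. Growth inhibition was scored as reduced luminescence.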
Sm TGR block: qHTS Assay for the Inhibitors of Schistosoma Mansoni Peroxiredoxins | Potency, µM (series often up to 114 µM), usual class: inhibitors | 360,000 compounds, 3% hits | purified TGR, DTNB reduction, TNB absorbance 405 nm | Schistosoma mansoni thioredoxin glutathione reductase (TGR), Q962Y6; also: nearly all actives have a fitted effect of over 60% in size
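TGR 20 nM + NADPH 100 uM (dispensed conc.), cpd preinc 15 min RT; start with NADPH (500 uM addition) then DTNB (15 mM addition). Kinetic TNB absorbance, 405 nm filter. Four-parameter Hill fit across titration.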
Numbers stand for hits; 0 = inactive; ? = inconclusive; - = no result shown; + = active, no number; [ ] = another dose, or the depositor's remark. In the library only some 21% were active in any assay of this set; here they are far more common. Unless noted, calls follow the shape of the dose curve; as a rule, active = well fitted curve in the direction sought with a large enough effect; inconclusive = small, poorly fitted or top-dose-only effect, or another doubt; inactive = no such curve, though single readings can be large; an effect the other way counts as inactive or inconclusive.

SMILES | Pf growth 96h | NS1 function inh | Shiga inhibitor | CHX counter | Pf growth 48h | Sm TGR block
Cc1cccc(N2C(=O)c3cccc4c(N)ccc(c34)C2=O)c1 | ? | 0 | 0 | 0 | 0 | 0
CCc1nc2ccc(C(=O)NCc3ccco3)cc2nc1CC | - | 0 | 0 | 0 | ? | 28µM
O=C(c1c[nH]c(C(=O)N2CCN(Cc3ccccc3)CC2)c1)C1CCCCC1 | 0 | - | 51.5 | 0 | ? | 0
CC(=O)[C@@H]1[C@@H](C(=O)c2ccc(F)cc2)[C@]2(C(=O)Nc3ccccc32)[C@H]2C=Cc3cc(F)ccc3N12 | ? | 0 | 0 | 0 | ? | 50.1µM
Cc1ccc(-n2c(C)cc(-c3csc(N)n3)c2C)cc1 | ? | 0 | 0 | 0 | ? | 0
CCc1ccc(Nc2n[n+](-c3ccccc3)c(-c3ccc(OC)c(Br)c3)s2)cc1 | 4.65µM | 0 | 33.1 | 25.5 | 0 | 0
COc1ccc(N2CCN(c3ccc(N4C(=O)CC(C)C4=O)cc3[N+](=O)[O-])CC2)cc1 (stereo not drawn) | 0 | - | 0 | 0 | 0 | 0
CC(=O)N(CCC(Cc1ccccc1)c1ccc2c(c1)OCO2)Cc1ccc(Cl)cc1 (stereo not drawn) | 8.28µM | 0 | 0 | 0 | 9.28µM | 0
COc1ccc2ccc3c(c2c1)N=CC1(O3)N(C)c2ccccc2C1(C)C (stereo not drawn) | ? | 0 | 34.3 | 0 | 0 | 22.4µM
Cc1cccc2sc(NC(=O)C3CCCN(S(=O)(=O)c4cccc5nonc45)C3)nc12 (stereo not drawn) | ? | 0 | 0 | 0 | 11.7µM | 0
CCC(C)n1cnc2c(c1=O)c1nc3ccccc3nc1n2-c1ccc2c(c1)OCCO2 (stereo not drawn) | 13.1µM | 0 | 0 | 0 | 0 | 0
CCOC(=O)c1ccc(NC(=O)CN2C(=O)CN(C(C)=O)C2=S)cc1 | 0 | ? | 0 | 0 | 0 | 0
COC(=O)CCN1CCN(S(=O)(=O)c2ccccc2Br)CC1 | 0 | - | 0 | 0 | 0 | 0
CCCCN1C(=O)/C(=C/C=C2\SCCN2C)SC1=S | 0 | - | 67.1 | 32.8 | 0 | 0
COc1ccc(C(=O)Nc2cccc(C(=O)N/N=C/c3ccc(OC)cc3OC)c2)cc1 | ? | 0 | 0 | 39 | 0 | 0
Cc1onc(-c2c(Cl)cccc2Cl)c1C(=O)N=S(C)(=O)c1ccccc1 (stereo not drawn) | 10µM | 0 | 0 | 0 | ? | 0
CCOCCCNC(=O)CN1C(=O)COc2ccc(S(=O)(=O)N3CCC(C)CC3)cc21 | 0 | 0 | 0 | 0 | 0 | 0
O=C(COC(=O)c1cccc(N2C(=O)C3CC=CCC3C2=O)c1)c1ccccc1 (stereo not drawn) | 0 | 0 | 55 | 27 | 0 | 0
Cc1sc2ncnc(N/N=C/c3ccccc3O)c2c1C | 0 | 0 | 34 | 36 | 2.9µM | 0
CCOC(=O)c1ccccc1NC1c2ccccc2C(=O)N1c1ccc(C)cn1 (stereo not drawn) | 0 | 0 | 0 | 21.3 | 0 | 0
CC1=NN(C(=O)c2csc(C)c2)C(O)(C(F)(F)F)C1 (stereo not drawn) | 0[5.75 µM] | 0 | 0 | 0 | 0 | 0
CCCCCCc1c(O)nc(SCCN(C)C)[nH]c1=O | 0 | 0 | 0 | 0 | 0 | 0
COc1ccc(C)cc1S(=O)(=O)N1CCCC(C(=O)N2CCN(c3ccccc3)CC2)C1 (stereo not drawn) | 10.4µM | 0 | 0 | 0 | 7.38µM | 0
Cc1cc(/C=C2\C(=N)N3N=C(CC(=O)N4CCOCC4)SC3=NC2=O)c(C)n1-c1ccccc1 | ? | 0 | 0 | 0 | ? | 0
CCOC(=O)c1c(C)n(Cc2ccccc2)c2ccc(O)cc12 | 0 | 0 | 0 | 0 | 0 | 0
SMILES | Pf growth 96h | NS1 function inh | Shiga inhibitor | CHX counter | Pf growth 48h | Sm TGR block
CCOC(=O)c1c(-c2ccccc2)nc2ccc(C)cn12 | 0 | 0 | 123 | 45 | 0 | 0
CCOC(=O)c1cc2ccc3ccccc3c2s1 | 0 | 0 | 75 | 48 | 0 | 0
Nc1cccc(-c2nc3ccc(C(=O)c4ccccc4)cc3[nH]2)c1 | 0 | 0 | 61 | 33 | 0 | 0
COCCNc1nnnc2c1sc1nc(N3CCOCC3)c3c(c12)CCCC3 | 0 | 0 | 0 | 0 | ? | -
Cc1ccc(C)c(NC(=O)CCc2c(C)nn(-c3ccc(N4CCCC4)nn3)c2C)c1 | - | - | - | - | - | 0
CCC(C)(CCNC(=O)Cc1ccccc1)c1ccccc1OC (stereo not drawn) | ? | 0 | 0 | 0 | - | 0
CCOC(=O)c1ccc(NC(=O)CSC2=NN3CCCC(=O)N=C3S2)cc1 | 0 | 0 | 0 | 0 | 0 | 0
COc1cc(OC)cc(C(=O)NCC2CCCN(Cc3cccc(C(C)=O)c3)C2)c1 (stereo not drawn) | 8.28µM | 0 | 0 | 0 | ? | 0
CCc1ccccc1-n1c(SCC(=O)N2CCCC2)nc2[nH]ncc2c1=O | ? | - | 0 | 0 | 0 | 0
CCCCN1C(=O)CN(C2CCCCCC2)C(=O)C1c1ccc(OCCC)c(OC)c1 (stereo not drawn) | - | - | - | - | - | 0
CC(=O)/C(N=Nc1cccc(C(F)(F)F)c1)=C(\C)O | 0 | - | 0 | 0 | 0 | 0
CCC(C)c1ccc(NC(=O)c2ccco2)cc1 (stereo not drawn) | ? | 0 | 0 | 26 | 0 | 0
CCOc1ccc(Oc2c(/C=N/NC(C)=O)c(C)nn2-c2ccccc2)cc1 | ? | 0 | 0 | 0 | ? | 0
CC(=O)N[C@@H](CSC(=O)[C@]1([C@@H](O)C(C)C)NC(=O)[C@H](C)[C@@H]1O)C(=O)O | - | - | + | 84.7 | - | -
CN1CCN(CC(=O)Nc2cc(N(C)C)nc3ccccc23)CC1 | ? | 0 | 0 | 0 | 0 | -
O=C(CCCN1C(=O)c2ccccc2C1=O)Nc1c2c(nc3c1CCC3)CCC2 | 0.465µM | 0 | 0 | 0 | ? | ?
S=c1[nH]c2ccccc2s1 | - | - | 0 | 0 | - | -
CCOc1ccc(-c2c(=O)n(OCc3ccccn3)c3ccccc3[n+]2[O-])cc1 | ? | 0 | 50 | 0 | ? | 0
O=C(Nc1ccc(Cl)cc1)c1cncs1 | 0 | 0 | 0 | 0 | 0 | 0
S=c1[nH]ncn1/N=C/c1ccc(N2CCOCC2)cc1 | 0 | 0 | 32 | 26 | - | 0
N=c1c2c(n(Cc3ccc(Cl)cc3)c3c1CCC3)CCC2 | 0 | 0 | 0 | 0 | 0.21µM | 0
Cc1cccc(N2C(=O)CN(Cc3ccccc3)C2=S)c1 | 0 | 0 | 0 | 0 | - | 0
O=C(CNC(=O)c1ccccc1F)NCc1cccnc1 | 0 | 0 | 0 | 0 | 0 | 0
O=C(Cn1ncc2c3ccccc3n(Cc3cccc(Cl)c3)c2c1=O)N1CCC2(CC1)OCCO2 | 4.65µM | ? | 0 | 0 | 4.15µM | 0
